Laboratory results taken from the supplement of paper PMC6555819.

Key:
Assay in all cases: PBM binding z-score (relative to random genomic background probes); higher = stronger binding; sequences stand for … in GC…GCGATTGACAGCGTAGAATGAAGG
[1] = test system: FXR:RXRa (NR concentration 270 nM, RXRa partner concentration 90 nM)
Procedure, shortened: (§1)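 Each nuclear receptor dimer, without ligand, was incubated for 1 h on custom Agilent 4×180K protein-binding microarrays. Binding was detected with antibodies against each partner (one per run), and scanned fluorescence was regression-normalized. The binding z-scores are referenced to random human genomic background probes.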

[2] = test system: LXRa:RXRa (NR concentration 270 nM, RXRa partner concentration 90 nM)
Procedure, shortened: as §1

[3] = test system: LXRa homodimer (NR concentration 270 nM)
Procedure, shortened: as §1

[4] = test system: LXRb:RXRa (NR concentration 270 nM, RXRa partner concentration 90 nM)
Procedure, shortened: as §1

[5] = test system: LXRb homodimer (NR concentration 270 nM)
Procedure, shortened: as §1

[6] = test system: PPARa:RXRa (NR concentration 270 nM, RXRa partner concentration 90 nM)
Procedure, shortened: as §1

[7] = test system: PPARg:RXRa (NR concentration 180 nM, RXRa partner concentration 90 nM)
Procedure, shortened: as §1

[8] = test system: PPARg:RXRa 270nM:90nM, anti-RXR (NR concentration 270 nM, RXRa partner concentration 90 nM)
Procedure, shortened: as §1

[9] = test system: PPARg:RXRa 30nM:10nM, anti-RXR (NR concentration 30 nM, RXRa partner concentration 10 nM)
Procedure, shortened: as §1

[10] = test system: PPARg:RXRa 90nM:30nM, anti-RXR (NR concentration 90 nM, RXRa partner concentration 30 nM)
Procedure, shortened: as §1

[11] = test system: PPARg:RXRa DBDmut IVT, anti-RXR (DBD mutation: RXRa K156A/R161A, NR concentration 270 nM, RXRa partner concentration 90 nM)
Procedure, shortened: as §1

[12] = test system: PPARg:RXRa IVT, anti-PPARg (NR concentration 270 nM, RXRa partner concentration 90 nM)
Procedure, shortened: as §1

[13] = test system: PPARg DBDmut:RXRa IVT, anti-PPARg (DBD mutation: PPARg1 K132A/R137A, NR concentration 270 nM, RXRa partner concentration 90 nM)
Procedure, shortened: as §1

[14] = test system: PPARg DBDmut IVT, anti-PPARg (DBD mutation: PPARg1 K132A/R137A, NR concentration 270 nM)
Procedure, shortened: as §1

[15] = test system: PPARg homodimer (NR concentration 180 nM)
Procedure, shortened: as §1

[16] = test system: PXR:RXRa (NR concentration 270 nM, RXRa partner concentration 90 nM)
Procedure, shortened: as §1

[17] = test system: PXR homodimer (NR concentration 270 nM)
Procedure, shortened: as §1

[18] = test system: RARa:RXR (NR concentration 270 nM, RXRa partner concentration 90 nM)
Procedure, shortened: as §1

[19] = test system: RARa homodimer (NR concentration 270 nM)
Procedure, shortened: as §1

[20] = test system: RARb:RXRa (NR concentration 270 nM, RXRa partner concentration 90 nM)
Procedure, shortened: as §1

Sequence	PBM binding z-score [1]	PBM binding z-score [2]	PBM binding z-score [3]	PBM binding z-score [4]	PBM binding z-score [5]	PBM binding z-score [6]	PBM binding z-score [7]	PBM binding z-score [8]	PBM binding z-score [9]	PBM binding z-score [10]	PBM binding z-score [11]	PBM binding z-score [12]	PBM binding z-score [13]	PBM binding z-score [14]	PBM binding z-score [15]	PBM binding z-score [16]	PBM binding z-score [17]	PBM binding z-score [18]	PBM binding z-score [19]	PBM binding z-score [20]
CCTACTGGGCCACGAGAGGTCATTGATTCAGTGA	3.4	4.47	4.55	3.57	0.302	4.09	4.45	4.16	1.68	3.1	6.03	5.58	-0.253	-0.977	3.46	5.52	2.52	5.15	1.39	3.27
GATACAGGGTCAGCTAGAGGCCAGGGTATGGAAA	4.42	2.81	-0.258	2.46	-0.476	4.43	3.61	3.44	0.426	2.14	0.631	2.38	0.352	-0.589	2.74	2.94	0.0758	4.28	0.0773	4.06
TAGCCTAGGTCATTTAGGGGCCAGTATAGAAAGC	4.42	4.04	0.996	3.09	1.69	3.41	1.46	2.15	0.169	1.49	1.79	2.38	0.515	-0.286	1.87	2.34	-0.166	3.45	-0.429	3.6
TCTATTAATTGATTAGGGCAACCGAAACAGCGGA	0.209	0.405	1.09	0.283	0.631	0.559	0.157	1.87	3.6	2.5	1.84	1.09	0.728	1.07	2.22	0.386	1.53	0.419	2.52	0.75
TAACCAAGGTGAGCTGAGGTCGTTGATCCAACTC	2.66	1.63	-0.195	0.348	-0.934	1.81	0.206	0.531	-0.0525	0.137	0.67	1.99	-0.13	0.366	-0.0916	4.88	0.136	1.74	-0.541	1.81
TTACCAAGGTGAAAGGTCGTTAATGCACGCCTTG	3.24	2.77	0.376	2.71	-0.461	5.24	8.59	7.35	6.74	7.85	2.25	4.95	-0.238	0.567	1.27	3.35	0.236	4.98	0.00553	2.78
TCTAATTGGTCACGGAGGTCACACACGACGGGTA	3.62	4	2.74	3.75	1.6	4.35	4.51	5.01	4.41	5.06	2.78	4.04	1.67	1.69	3.37	4.81	1.7	4.76	2.23	4.2
TGAATGGGGTTATAAGATCAGGGAACGTTGCAAA	3.48	2.4	0.471	4	2	4.74	3.24	3.32	1.77	2.79	2.58	2.71	2.28	1.59	2.39	2.25	1.48	3.06	2.01	1.69
ATCTCTAGGTAAGACTCAGTACAGTGAAGAACGC	0.589	0.377	0.528	0.101	0.88	0.1	0.293	-0.0568	0.341	0.016	1.66	1.18	0.455	1.12	1.13	-0.0434	0.717	0.344	1.32	0.147
GGAACGAGGGCATTCGAGTGGATAGCATGGCGAT	0.825	0.32	-0.525	-0.0544	-0.833	1.13	0.858	0.594	-0.34	-0.0101	2.7	1.91	0.297	-0.551	-0.225	0.6	-0.278	0.17	-0.0575	1.74
CCTAGCAGGGCAGGGTCACTCAAGCATTTCGCTT	2.68	2.17	-0.361	2.12	-1.22	3.32	1.4	2.37	-0.0964	1.47	0.873	1.78	-1.54	-0.906	1.69	2.92	-0.402	3.98	-0.114	3
TCATATAGGTAAAGGTGGAAGTCGAACGATATGA	0.695	0.507	0.313	0.415	0.0945	1.93	2.54	3.54	4.18	3.93	3.45	2.86	1.27	1.48	0.634	0.357	0.267	0.637	0.638	0.387
TAGTCTAGGTCATGCGGGCCAGTATAGTGTCGGC	4.02	3.48	1.36	1.76	1.87	3.92	4.97	4.56	1.78	3.81	5.79	6.05	2.08	2.16	1.27	1.58	0.355	2.07	0.351	3.85
CCTGCTAGGTTATGGTCAGCTAATCTACAGTATG	-0.0301	-0.0994	-0.554	-0.211	-0.277	-0.0739	-0.279	-0.092	-0.295	-0.423	1.28	0.468	-0.113	0.438	-0.1	-0.197	-0.354	-0.233	0.0671	1
TCCGCTAGGTCAGTTGGTCAGCTAACGAGCTGCC	1.2	0.833	-0.36	0.472	-0.0467	1.57	0.233	1.55	1.2	1.49	2.32	2.55	-0.0326	-0.848	0.175	0.233	-0.744	0.687	-0.7	3.44
ACAGACAGGTGAGTGAAGGTATCTCAGCTGGACG	-0.3	-0.499	-0.504	-0.625	-0.39	0.116	0.581	-0.119	0.319	-0.0281	0.178	0.541	-0.168	-1.07	-0.226	-0.609	-0.293	-0.438	-0.61	0.255
GATACAGGGTCAAGGCGAGAGTACGCGTATTGAT	6.79	4.05	-0.0981	3.74	0.243	5.39	5.7	5.39	2.2	4.05	2.65	3.72	2.63	0.177	3.25	3.76	0.46	4.83	1.14	4.37
ATCTCTAGGTAAGACTCAGTTCAGTCAAGAACGC	0.474	0.647	0.721	0.685	0.923	0.293	0.116	0.136	0.155	0.184	1.92	1.14	0.571	0.277	1.18	1.32	1.41	0.474	1.34	0.511
TCATATAGGTAAAGGTGAAGGTCGAACGATATGA	1.28	1.29	-0.098	1.57	0.0286	3.41	4.01	4.29	4.42	4.54	4.25	4.21	1.49	1.44	1.37	1.57	0.53	2	0.708	2.45
TTACCCAGGTGAAAGGTCGTTGATGCACGCCTTG	2.92	3.07	0.858	2.75	-0.247	5.24	9.35	8.61	7.49	10.2	3.16	5.28	1.04	0.584	2.1	3.69	0.742	4.9	-0.211	2.46
TCGAGTAGGTAAGTCGGGGCATTCAGCCAACATA	-0.0236	-0.0704	-0.439	-0.175	-0.922	0.0443	-0.3	0.0863	0.929	0.572	1.34	0.805	-1.3	-0.763	-0.452	-0.238	-0.436	-0.22	-0.413	-0.182
GCAGACAGGTGAAACGCATGTAACTCAGGGTGGC	-0.379	-0.173	-0.544	-0.265	-1.29	0.825	0.841	-0.0772	-0.653	-0.344	0.516	0.404	-1.74	-0.927	-0.716	-0.307	-0.659	-0.0582	-0.606	0.532
TAGCCTAGGTCATTGGCCCAGTATAGTACGCATC	4.84	3.9	1.34	2.45	-0.219	3.53	2.1	2.32	0.439	1.49	1.34	3.13	0.481	-0.598	1.5	1.71	-0.0601	2.29	-0.585	3.67
GATACAGGGTCAGCTAGCGGCCAGAGTATGGAAA	4.95	2.67	-0.847	2.34	-0.774	4.56	3.77	3.29	0.52	2.01	1.01	2.05	0.0696	-0.868	1.51	2.37	-0.651	3.79	0.418	3.96
CCTAGCAGGGCAATCTGGGTCACTCAAGGCTTGA	0.679	2.4	-0.398	0.85	-0.611	2.99	2.72	2.62	0.319	1.75	4.48	5.72	-0.465	-0.641	0.648	1.65	-0.451	1.89	-0.799	2.06
AGTCAAAGTTCAGGAGGAGGTAACGTAAAGCACG	4.22	3.87	1.6	2.24	0.773	3.67	5.03	5.22	2.38	3.98	-0.11	2.24	0.683	1.05	2.81	3.09	1.96	3.17	1.91	4.57
CCTCGGAGGACAACAGGAGGTCAGAGCCGCCAGA	0.835	2.03	1.67	1.17	-0.539	1.92	0.457	0.136	-0.412	-0.258	-0.218	0.369	-1.41	-1.45	1.21	1.72	0.183	1.99	-0.021	2.92
GTTACAGGGTCAGCTAGAGGCCAGAGTATGGAAA	4.39	3.18	-0.168	2.39	0.166	4.41	3.35	3.64	0.837	2.63	1.9	2.79	0.0715	-0.0967	2.41	3.39	0.141	3.88	0.709	4.27
CCTATCAGGCCAATCTGGGTCACTCAAGGCTTGA	0.68	1.71	-0.155	1.02	0.106	3.29	2.26	2.47	0.43	1.76	4.25	5.29	0.637	-0.095	1.45	1.27	-0.29	2.62	0.00198	1.75
